This note sets out measurements from PubChem BioAssay (EPA / NIEHS).

Holding throughout (conditions): mRNA level, 48 h; actives raise or lower the signal
Read-out in assay [1]: Paternally Expressed 10 (PEG10), PEG10 (gene 23089)
In words: LTEA_HepaRG_PEG10: Life Technologies and Expression Analysis (LTEA) Assay for Paternally Expressed 10 (PEG10) using HepaRG (AID 2283520). The procedure, abridged:
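HepaRG, 48 h post-plating → serum-free induction medium → 48 h chemical exposure (duplicate, 8-pt, max 100 uM, half-log, 0.5% DMSO) → lysis in RLT → TaqMan qRT-PCR for PEG10, ACTB/GAPDH/POLR2A normalisation.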

Read-out in assay [2]: Nuclear factor NF-kappa-B p105 subunit (Homo sapiens) (UniProt P19838)
As to the kind of experiment: LTEA_HepaRG_NFKB1: Life Technologies and Expression Analysis (LTEA) Assay for Nuclear Factor Kappa B Subunit 1 (NFKB1) using HepaRG (AID 2283521).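 As to outcome: differentiated human HepaRG liver cells in serum-free induction medium; TaqMan qRT-PCR transcript normalised to ACTB GAPDH and POLR2A housekeeping genes.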 The procedure, abridged: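 HepaRG, 48 h exposure; 8-pt half-log series from 100 uM in 0.5% DMSO; duplicates. Readout: NFKB1 mRNA by qRT-PCR (Fluidigm arrays), housekeeping-normalized. Gain/loss fit vs DMSO baseline.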

Read-out in assay [3]: Protein phosphatase 2A (PPP2R4), PTPA (gene 5524)
As to the kind of experiment: LTEA_HepaRG_PPP2R4: Life Technologies and Expression Analysis (LTEA) Assay for Protein phosphatase 2A (PPP2R4) using HepaRG (AID 2283522). The procedure, abridged:
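Readout is PPP2R4 transcript level by microfluidic qRT-PCR after 48 h chemical treatment of human HepaRG liver cells. Concentrations spanned 100 uM downward in half-log steps; gain or loss of signal was fitted relative to DMSO.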

Read-out in assay [4]: solute carrier (SLC22A1), SLC22A1 (gene 6580)
As to the kind of experiment: LTEA_HepaRG_SLC22A1: Life Technologies and Expression Analysis (LTEA) Assay for solute carrier (SLC22A1) using HepaRG (AID 2283524).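 As to AC50: differentiated human HepaRG liver cells in serum-free induction medium; TaqMan qRT-PCR normalized to ACTB GAPDH and POLR2A housekeeping genes.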 The method in brief:
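HepaRG (human liver line), 48 h dosing in serum-free induction medium; 8 conc., half-log down from 100 uM, 0.5% DMSO vehicle, duplicates. Endpoint: SLC22A1 mRNA, qRT-PCR, housekeeping-normalized; gain/loss fit vs DMSO.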

Read-out in assay [5]: Pyruvate Dehydrogenase Kinase 4 (PDK4), PDK4 (gene 5166)
As to the kind of experiment: LTEA_HepaRG_PDK4: Life Technologies and Expression Analysis (LTEA) Assay for Pyruvate Dehydrogenase Kinase 4 (PDK4) using HepaRG (AID 2283525). The procedure, abridged: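 In this multiplexed human HepaRG expression assay, cells are treated 48 h with test chemicals across an eight-point range starting at 100 uM. PDK4 mRNA changes, normalized to ACTB/GAPDH/POLR2A, are fitted in both directions relative to vehicle.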

Read-out in assay [6]: NAD(P)H dehydrogenase [quinone] 1 (NQO1), NQO1 (gene 1728)
In words: LTEA_HepaRG_NQO1: Life Technologies and Expression Analysis (LTEA) Assay for NAD(P)H dehydrogenase [quinone] 1 (NQO1) using HepaRG (AID 2283526). The procedure, abridged: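 HepaRG, 48 h post-plating → serum-free induction medium → test chemical 48 h (duplicate, 100 uM top, half-log x8, 0.5% DMSO) → RNA isolation → qRT-PCR, ACTB/GAPDH/POLR2A normalization; bidirectional curve fit vs DMSO baseline.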

Read-out in assay [7]: Nuclear factor erythroid 2-related factor 2 (Homo sapiens) (UniProt Q16236)
In words: LTEA_HepaRG_NFE2L2: Life Technologies and Expression Analysis (LTEA) Assay for Nuclear factor erythroid 2-related factor 2 (NFE2L2) Transcription Factor using HepaRG (AID 2283527).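 As to outcome: TaqMan qRT-PCR transcript level normalised to ACTB GAPDH and POLR2A housekeeping genes.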 The procedure, abridged:
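Transcript level of NFE2L2 is the read-out, measured by microfluidic TaqMan qRT-PCR and normalized to three housekeeping genes. Human HepaRG cultures received test chemical for 48 h at up to 100 uM in half-log steps. Gain or loss of signal is fitted relative to 0.5% DMSO.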

Read-out in assay [8]: succinate dehydrogenase complex iron sulfur subunit B (SDHB), SDHB (gene 6390)
As to the kind of experiment: LTEA_HepaRG_SDHB: Life Technologies and Expression Analysis (LTEA) Assay for succinate dehydrogenase complex iron sulfur subunit B (SDHB) using HepaRG (AID 2283528). The method in brief:
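Readout is SDHB transcript level by qRT-PCR, normalised to three housekeeping genes and fitted bidirectionally against 0.5% DMSO vehicle. Human HepaRG cells were treated for 48 h at up to 100 uM.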

Read-out in assay [9]: Signal transducer and activator of transcription 3 (Homo sapiens) (UniProt P40763)
As to the kind of experiment: LTEA_HepaRG_STAT3: Life Technologies and Expression Analysis (LTEA) Assay for Signal transducer and activator of transcription (STAT3) using HepaRG (AID 2283529). The procedure, abridged:
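Read-out is STAT3 mRNA level by qRT-PCR, normalized to three housekeeping genes, in human HepaRG liver cells treated for 48 h. Concentrations ran from 100 uM downward in half-log steps; curves were fitted for gain or loss relative to 0.5% DMSO.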

Read-out in assay [10]: solute carrier (SLCO1B1), SLCO1B1 (gene 10599)
In words: LTEA_HepaRG_SLCO1B1: Life Technologies and Expression Analysis (LTEA) Assay for solute carrier (SLCO1B1) using HepaRG (AID 2283530). The procedure, abridged: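 Gain or loss of SLCO1B1 mRNA is fitted against the 0.5% DMSO vehicle in human HepaRG liver cells treated 48 h at up to 100 uM in half-log steps. Expression comes from qRT-PCR normalized to endogenous controls.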

Structures are written as SMILES. Where a structure was tested more than once in an assay, its records may differ in their call. Calls of active or inactive are those of the source. The calls were made as follows: active = hit-call score of the fitted dose curve at least 0.9, where 1 is the maximum; inactive = score below 0.9.

Nuclear factor NF-kappa-B p105 subunit (Homo sapiens), sequence (P19838 whole entry, looked up): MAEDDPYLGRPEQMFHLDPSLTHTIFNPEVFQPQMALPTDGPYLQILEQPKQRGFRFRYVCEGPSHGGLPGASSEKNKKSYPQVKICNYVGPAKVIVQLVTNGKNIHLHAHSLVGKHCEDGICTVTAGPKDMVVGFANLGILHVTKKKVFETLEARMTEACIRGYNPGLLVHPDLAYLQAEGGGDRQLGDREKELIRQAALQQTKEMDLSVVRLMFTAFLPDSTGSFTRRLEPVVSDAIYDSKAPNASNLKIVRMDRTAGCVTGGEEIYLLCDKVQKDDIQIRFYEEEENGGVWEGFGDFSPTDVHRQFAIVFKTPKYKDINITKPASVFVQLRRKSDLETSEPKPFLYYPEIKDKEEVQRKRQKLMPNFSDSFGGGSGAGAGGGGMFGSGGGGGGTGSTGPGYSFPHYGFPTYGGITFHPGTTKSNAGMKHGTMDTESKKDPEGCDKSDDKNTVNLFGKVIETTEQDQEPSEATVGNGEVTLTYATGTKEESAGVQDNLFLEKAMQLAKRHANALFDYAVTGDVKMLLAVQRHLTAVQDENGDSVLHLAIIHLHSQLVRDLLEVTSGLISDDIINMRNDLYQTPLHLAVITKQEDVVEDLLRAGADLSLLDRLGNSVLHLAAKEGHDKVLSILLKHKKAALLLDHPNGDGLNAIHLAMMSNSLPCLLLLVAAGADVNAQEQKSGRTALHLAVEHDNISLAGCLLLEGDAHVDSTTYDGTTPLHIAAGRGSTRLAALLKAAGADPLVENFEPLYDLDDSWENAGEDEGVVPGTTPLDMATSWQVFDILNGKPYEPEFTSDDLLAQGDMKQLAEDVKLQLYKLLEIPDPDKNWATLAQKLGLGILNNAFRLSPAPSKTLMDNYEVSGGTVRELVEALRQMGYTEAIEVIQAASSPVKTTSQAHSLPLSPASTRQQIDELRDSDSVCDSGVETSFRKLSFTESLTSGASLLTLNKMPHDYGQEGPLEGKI
Signal transducer and activator of transcription 3 (Homo sapiens), sequence (P40763 whole entry, looked up): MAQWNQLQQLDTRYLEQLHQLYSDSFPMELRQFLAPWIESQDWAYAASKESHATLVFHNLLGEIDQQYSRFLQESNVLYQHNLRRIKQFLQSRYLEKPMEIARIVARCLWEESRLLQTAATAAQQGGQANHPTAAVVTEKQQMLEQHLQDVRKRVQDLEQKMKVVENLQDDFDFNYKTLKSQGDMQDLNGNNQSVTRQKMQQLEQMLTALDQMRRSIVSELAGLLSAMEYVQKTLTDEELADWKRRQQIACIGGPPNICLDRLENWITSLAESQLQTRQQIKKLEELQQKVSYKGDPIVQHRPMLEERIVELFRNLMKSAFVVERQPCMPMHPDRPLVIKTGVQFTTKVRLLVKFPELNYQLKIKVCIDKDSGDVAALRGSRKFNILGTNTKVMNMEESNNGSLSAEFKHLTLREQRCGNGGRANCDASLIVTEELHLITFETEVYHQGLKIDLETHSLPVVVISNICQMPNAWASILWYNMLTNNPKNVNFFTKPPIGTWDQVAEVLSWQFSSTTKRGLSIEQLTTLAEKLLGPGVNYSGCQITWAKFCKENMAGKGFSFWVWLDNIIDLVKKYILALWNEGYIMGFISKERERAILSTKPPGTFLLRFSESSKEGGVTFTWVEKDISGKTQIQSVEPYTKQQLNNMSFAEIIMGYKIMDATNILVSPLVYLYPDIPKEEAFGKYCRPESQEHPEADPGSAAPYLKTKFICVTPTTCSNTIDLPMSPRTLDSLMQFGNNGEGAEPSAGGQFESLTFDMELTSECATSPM
Nuclear factor erythroid 2-related factor 2 (Homo sapiens), sequence (Q16236 whole entry, looked up): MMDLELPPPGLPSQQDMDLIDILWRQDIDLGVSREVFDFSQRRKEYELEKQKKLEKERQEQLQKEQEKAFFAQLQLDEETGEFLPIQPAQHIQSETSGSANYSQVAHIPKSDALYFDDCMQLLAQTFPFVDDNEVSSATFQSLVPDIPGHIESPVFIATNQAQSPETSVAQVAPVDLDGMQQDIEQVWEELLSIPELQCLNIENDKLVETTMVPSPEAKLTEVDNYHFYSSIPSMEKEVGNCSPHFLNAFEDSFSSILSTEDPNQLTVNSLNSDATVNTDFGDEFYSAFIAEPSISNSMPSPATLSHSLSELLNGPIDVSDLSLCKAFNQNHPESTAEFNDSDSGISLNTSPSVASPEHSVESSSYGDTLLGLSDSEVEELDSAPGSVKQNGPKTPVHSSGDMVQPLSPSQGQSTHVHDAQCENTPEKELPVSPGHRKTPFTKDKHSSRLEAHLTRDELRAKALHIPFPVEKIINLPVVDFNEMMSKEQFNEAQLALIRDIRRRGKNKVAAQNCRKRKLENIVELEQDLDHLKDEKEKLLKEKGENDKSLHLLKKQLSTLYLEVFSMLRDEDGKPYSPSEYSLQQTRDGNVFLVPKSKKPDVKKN

Consider `Cc1ccccc1N`, for which the outcome in [1], in assay [2], in assay [3], in [4], in assay [5] and in [6] was inactive. Moreover, the outcome in assay [7], in assay [8], in assay [9] and in assay [10] was inactive.

Regarding `O=c1[nH]c(=O)[nH]c(=O)[nH]1`, the call in [1], in assay [2], in assay [3], in assay [4], in assay [5] and in assay [6] was inactive. Further, the outcome in [7], in assay [8], in assay [9] and in assay [10] was inactive.

By AC50 is commonly meant the concentration at which the activity in the assay is half-maximal. Regarding `CC(=O)[O][Hg][c]1ccccc1`, the AC50 in assay [1] is 50 µM (active); in [2], 23.2 µM (active); in [3], 28 µM (active); in assay [4], 2.33 µM (active); in assay [5], 13.1 µM (active); in [6], 12.3 µM (active). The results for the AC50 in [7], in [8] and in assay [9] were 23.4 µM (active), 26.2 µM (active) and 17 µM (active), respectively. In addition, the compound was called inactive in [10].

For the compound `C=CC(=O)OCCCCCC(C)C`, the outcome in assay [1], in assay [2], in assay [3], in assay [4], in [5] and in assay [6] was inactive. The result in [7], in assay [8], in assay [9] and in assay [10] was inactive.

In the case of `ClCC(Cl)CCl`, the compound was classed as inactive in [1], in assay [3], in assay [4], in [5], in [7] and in [8]. In addition, the compound was called inactive in assay [9] and in [10].

For `NC(=O)O`, the outcome in assay [1], in assay [2], in assay [3], in assay [4], in assay [5] and in assay [6] was inactive. For the same compound, the compound was called inactive in [7], in assay [8], in assay [9] and in [10].

As to `CN(C)N=O`, the result in [1], in assay [2], in assay [3], in [4], in [5] and in assay [6] was inactive. The outcome in assay [7], in assay [8], in assay [9] and in assay [10] was inactive.

Consider `ClC1(Cl)C2(Cl)C3(Cl)C4(Cl)C(Cl)(Cl)C5(Cl)C3(Cl)C1(Cl)C5(Cl)C24Cl` (stereo not drawn), for which the call in assay [1], in [3], in assay [4], in assay [6], in assay [7] and in assay [8] was inactive. Further, the result in [9] and in [10] was inactive. Moreover, the AC50 in assay [5] was 16.8 µM (active).

Regarding `C=C(C)C(=O)[O][Sn]([CH2]CCC)([CH2]CCC)[CH2]CCC`, the call in assay [1], in assay [3] and in assay [9] was inactive. Moreover, the AC50 in assay [2] was 94.9 µM (active); in [4] it was 2.7 µM (active); in assay [5], 1.18 µM (active); in [6], 9.2 µM (active); in assay [7] it was 61.3 µM (active); in [8], 94.1 µM (active). For the same compound, in [10], the AC50 was 2.57 µM (active).

As to `CCN1CCC2(CC1)COc1cc3c(cc12)N(C(=O)c1ccc(-c2ccc(-c4nnc(C)o4)cc2C)cc1)CC3`, the AC50 is 15.6 µM (active) in [1]; 46.8 µM (active) in assay [2]; 21.8 µM (active) in assay [3]; 22.9 µM (active) in assay [4]; 28.4 µM (active) in assay [5]; 24.8 µM (active) in assay [8]. Moreover, in assay [9], the AC50 is 13.7 µM (active). For the same compound, the result in assay [6], in assay [7] and in [10] was inactive.

Regarding `C[C@@H]1C[C@@H]([C@H](O)CC2CC(=O)NC(=O)C2)C(=O)[C@@H](C)C1`, the AC50 in assay [1] was 2.39 µM (active); in assay [2] it was 17.6 µM (active); in [3], 0.636 µM (active); in [4] it was 8.29 µM (active); in assay [5], 31.9 µM (active); in assay [6], 29.3 µM (active). Besides, the AC50 in [7] was 30.3 µM (active); in assay [8], 50 µM (active); in assay [9], 15.6 µM (active); in assay [10], 16.4 µM (active).

As to `O=C(O)C(F)(F)C(F)(F)C(F)(F)C(F)(F)C(F)(F)C(F)(F)F`, the compound was classed as inactive in assay [1], in [2], in [3], in [4], in [6] and in assay [7]. Moreover, the compound was called inactive in [8], in assay [9] and in assay [10]. In addition, the concentration at half-maximal activity (AC50) in assay [5] was 35.6 µM (active).

Consider `O=C(Nc1ccc2[nH]ccc2c1)c1cc2cc(F)ccc2n1Cc1cccc(F)c1`, for which the AC50 in assay [1] was 50 µM (active); in assay [4], 39.5 µM (active); in assay [5] it was 89.3 µM (active); in assay [7], 47.1 µM (active); in assay [10] it was 36.1 µM (active). Also, the result in assay [2], in [3], in assay [6], in [8] and in assay [9] was inactive.

For the compound `Oc1cccc2cccnc12`, the call in assay [1], in assay [3], in assay [4], in assay [5], in [6] and in [7] was inactive. Also, the compound was classed as inactive in assay [8], in [9] and in assay [10].

As for `CCOP(=S)(OCC)SCSP(=S)(OCC)OCC`, the compound was called inactive in assay [1], in assay [2], in [3], in [4], in assay [6] and in assay [7]. The compound was classed as inactive in assay [8], in assay [9] and in assay [10]. In addition, the AC50 in assay [5] is 20.4 µM (active).

Take `COc1cc(-c2ccc(N)c(OC)c2)ccc1N`: the AC50 in assay [1], in [4] and in assay [7] was 50 µM (active) throughout. Besides, the compound was called inactive in assay [2], in assay [3], in assay [4], in assay [5], in assay [6] and in assay [7]. Also, the compound was classed as inactive in assay [8], in assay [9] and in assay [10].
